This is an account of results in PubChem BioAssay (NCATS).

The target in test [1] is Arylsulfatase A (Homo sapiens) (UniProt P15289). In words: qHTS screen for enhancers of Arylsulfatase A (ASA1): LOPAC Validation Assay (AID 720538). Note: potency is the fitted concentration of half-maximal effect. Put shortly:
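Read-out: fluorescence at Ex=525/Em=598 nm after 1N NaOH final stop. Patient fibroblasts carrying ASA-I179S had 48h compound exposure, then 14h room-temperature pNCS hydrolysis (0.5mM final) in lysis buffer. Signal increase = enhanced activity.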
(Quantitative high-throughput screening tests each substance at several concentrations.)

The nature of test [2]: qHTS for compounds that reverse cellular toxicity of Amyloid beta (A-beta) peptide in yeast: LOPAC Validation Assay (AID 720559).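 Note: plate controls were DMSO for no effect and equimolar ferric chloride plus clioquinol rescue for full effect.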 Put shortly:
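OD600 growth readout after 48 hr at 30 C; A-beta-toxic yeast plus pinned compounds in medium. Normalization: DMSO = negative, equimolar FeCl3 + clioquinol = positive.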

A short description of test [3]: qHTS for Activators of Parkin Expression: LOPAC Validation Assay (NLuc Reporter) (AID 720572). The method, boiled down: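 Compound effects on Parkin promoter activity were measured as NanoLuc luminescence after 24 h at 37 C. The neuronal reporter line also carried FLuc, which was read first. LOPAC compounds were tested at 7 concentrations, with normalization to DMSO (0%) and positive control (100%).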

Test [4] can be described thus: qHTS for Activators of Parkin Expression: LOPAC Validation Assay (FLuc Reporter) (AID 720573). The method, boiled down: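 FLuc luminescence read-out from a neuronal line expressing a Parkin-promoter-driven coincidence reporter. Cells treated 24 h at 37 C, 5% CO2 with compounds at 7 concentrations; signal increase normalized to DMSO and positive control.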
Test [5] addresses T1, Hexokinase-4 (Homo sapiens) + Glucokinase regulatory protein (Homo sapiens) (UniProt P35557+Q14397). In words: qHTS assay for inhibitors of recombinant human GCK-GKRP interaction: Diaphorase-coupled assay (AID 743205). The method, boiled down: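 Resorufin fluorescence (525/590 nm), read each minute over 30 min, reports GCK activity coupled via G6PDH and diaphorase. Reaction: 10 nM GST-GCK, 10 nM FLAG-GKRP, 5 mM glucose, 0.4 mM ATP, 0.15 mM NADP+, 0.1 mM resazurin.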

Test [6] deals with T1, Hexokinase-4 (Homo sapiens) + Glucokinase regulatory protein (Homo sapiens). Briefly: qHTS assay for inhibitors of recombinant human GCK-GKRP interaction: ADP-Glo assay (AID 743206).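 Note: plate controls were DMSO plus enzyme for no effect and no enzyme for full effect.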 Put shortly: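 Pin-transferred compounds meet a 15 nM GST-GCK/15 nM FLAG-GKRP/2 uM S6P mix (dispense concentrations). ATP is then added to 0.4 mM final with 5 mM glucose, and the reaction runs 60 min at room temperature. ADP is quantified luminescently.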

Test [7] shares this target. Briefly: qHTS assay for inhibitors of recombinant human GCK-GKRP interaction: HTRF assay (AID 743207).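 Note: 0% = DMSO with GCK present and -100% = DMSO wells lacking GCK.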 The method, boiled down:
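HTRF read-out (ex 320 nm; 615/665 nm emission) after 60 min RT equilibration of 5 nM GST-GCK, 5 nM FLAG-GKRP, 2 uM S6P, compound and anti-FLAG/anti-GST detection antibodies; signal normalized between DMSO wells with and without GCK.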

The nature of test [8]: qHTS Assay for Identifying Gametocytocidal Compounds (AID 743244).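 Note: % is set by controls: 0 for no effect and ±100 for the full control effect; actives lower the fluorescent signal which means gametocytes are killed.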 To be noted: P. falciparum 3D7 stage III-V gametocytes, alamarBlue, 72 h; max response: stronger effect = lower value. The method, boiled down:
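Compounds are pinned into medium, gametocytes (stage III–V, 3D7, 20,000 cells/well) added, and plates held 72 h at 37 °C in 5% CO2. AlamarBlue follows for 24 h before fluorescence reading.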

The nature of test [9]: qHTS profiling of the MIPE4 collection as inhibitors of Plasmodium falciparum (3D7) proliferation (AID 743344; call rule not given here;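 note: scaled between DMSO vehicle wells and 0.29 µM artemisinin as full inhibition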). To be noted: P. falciparum 3D7 in erythrocytes, SYBR Green DNA fluorescence, 72 h; at 28.5 µM (top of the series) unless noted. Put shortly:
(§1)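 Parasite DNA was quantified by SYBR Green I fluorescence (ex 485, em 535 nm) after overnight lysis in saponin/Triton buffer at room temperature. Cultures at 0.3% parasitemia and 2.5% hematocrit were first exposed to compound for 72 h at 37 C; signals were normalised to artemisinin (0.29 uM) and vehicle wells.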

Test [10] can be described thus: qHTS profiling for inhibitors of Plasmodium falciparum (3D7) proliferation (AID 743322; call rule not given here;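 note: infected erythrocytes exposed to compound for 72 h before lysis; 100% = DMSO vehicle wells and 0% = 0.29 µM artemisinin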). Conditions: P. falciparum 3D7 proliferation; at 28.7 µM (top of the series) unless noted. The method, boiled down: as §1
Test [11] can be described thus: qHTS profiling for inhibitors of Plasmodium falciparum (DD2) proliferation (AID 743323; call rule not given here). Conditions: lower = more inhibition; at 28.7 µM (top of the series) unless noted. Put shortly:
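1536-well qHTS; infected RBCs 0.3% parasitemia/2.5% Hct final; cpd 72 h 37 C 5% CO2; lysis buffer + SYBR Green I, o/n RT dark; FI 485/535; norm. to 0.29 uM artemisinin and DMSO, plate-stack corrected.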

Where “and” joins values, the source holds several entries; their conditions need not be identical. Identical values can stand only once. Inconclusive results are not listed. Calls of active or inactive are those of the source. Unless noted, calls come from the whole dose curve; as a rule, active = well fitted curve in the direction sought with a large enough effect; inconclusive = small, poorly fitted or top-dose-only effect, or another doubt; inactive = no such curve, though single readings can be large; an effect the other way counts as inactive or inconclusive.

T1 sequence (P35557 whole entry, looked up): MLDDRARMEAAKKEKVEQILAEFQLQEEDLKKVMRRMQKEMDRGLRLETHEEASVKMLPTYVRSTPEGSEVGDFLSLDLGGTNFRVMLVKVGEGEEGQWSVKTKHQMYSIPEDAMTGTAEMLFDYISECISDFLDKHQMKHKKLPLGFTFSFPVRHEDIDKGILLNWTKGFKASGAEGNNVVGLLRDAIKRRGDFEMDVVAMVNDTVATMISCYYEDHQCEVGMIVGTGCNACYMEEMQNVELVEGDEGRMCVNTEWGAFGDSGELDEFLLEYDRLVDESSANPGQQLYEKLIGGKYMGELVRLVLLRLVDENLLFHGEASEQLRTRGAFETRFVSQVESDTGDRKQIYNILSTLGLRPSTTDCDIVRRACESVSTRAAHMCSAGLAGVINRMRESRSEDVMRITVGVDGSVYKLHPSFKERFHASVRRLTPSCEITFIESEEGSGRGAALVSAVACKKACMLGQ
T1 sequence (Q14397 whole entry, looked up): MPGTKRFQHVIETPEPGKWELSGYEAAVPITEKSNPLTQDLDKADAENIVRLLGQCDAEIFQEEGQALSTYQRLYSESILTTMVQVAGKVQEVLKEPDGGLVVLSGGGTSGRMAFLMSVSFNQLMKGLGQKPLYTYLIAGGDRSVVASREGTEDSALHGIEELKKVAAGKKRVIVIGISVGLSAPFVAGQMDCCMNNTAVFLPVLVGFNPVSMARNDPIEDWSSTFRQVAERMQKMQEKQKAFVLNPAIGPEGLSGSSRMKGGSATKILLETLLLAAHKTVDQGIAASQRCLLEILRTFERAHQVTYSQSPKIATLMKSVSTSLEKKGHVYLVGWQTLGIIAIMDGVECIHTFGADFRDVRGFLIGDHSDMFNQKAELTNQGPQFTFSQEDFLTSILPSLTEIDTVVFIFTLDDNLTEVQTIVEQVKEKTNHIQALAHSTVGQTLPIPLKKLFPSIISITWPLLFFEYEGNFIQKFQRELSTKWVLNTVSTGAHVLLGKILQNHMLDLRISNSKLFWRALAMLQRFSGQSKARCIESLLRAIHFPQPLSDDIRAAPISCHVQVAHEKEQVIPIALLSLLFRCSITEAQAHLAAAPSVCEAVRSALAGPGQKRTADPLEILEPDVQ
Sequence of Arylsulfatase A (Homo sapiens) (P15289 whole entry, looked up): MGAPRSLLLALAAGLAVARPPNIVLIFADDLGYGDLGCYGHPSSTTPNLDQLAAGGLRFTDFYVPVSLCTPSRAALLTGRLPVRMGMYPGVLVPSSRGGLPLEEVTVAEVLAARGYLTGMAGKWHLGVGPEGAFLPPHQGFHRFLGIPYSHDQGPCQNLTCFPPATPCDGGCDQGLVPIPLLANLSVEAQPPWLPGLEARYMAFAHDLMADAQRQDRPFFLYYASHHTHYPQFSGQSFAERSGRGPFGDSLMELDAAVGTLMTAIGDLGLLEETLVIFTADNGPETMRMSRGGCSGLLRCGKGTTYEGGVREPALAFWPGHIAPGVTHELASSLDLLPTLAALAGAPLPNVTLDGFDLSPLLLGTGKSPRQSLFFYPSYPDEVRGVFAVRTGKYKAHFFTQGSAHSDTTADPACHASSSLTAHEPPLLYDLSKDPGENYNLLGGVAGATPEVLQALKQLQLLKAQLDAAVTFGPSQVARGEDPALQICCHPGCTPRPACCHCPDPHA

Take `Nc1ccn([C@@H]2O[C@H](CO)[C@@H](O)C2O)c(=O)n1` (stereo partly drawn): the Potency entry in test [1] and in test [4] was “inactive” each time. Also, the outcome in test [2], in test [3], in test [5], in [6] and in test [7] was inactive. The max response in test [8] is 0.0114% (inactive) and -8.34% (inactive). For the same compound, the parasite growth, % of DMSO control in [9] amounted to 89.3%.

With `NNc1nncc2ccccc12`, the Potency entry in test [1] was “inactive”. Besides, the result in test [5], in test [6] and in test [7] was inactive. Further, the max response in test [8] was -0.582% (inactive) and 32.1% (inactive). Besides, the parasite growth, % of DMSO control in test [9] turned out to be 85.6%.

Regarding `Nc1nc(OCc2ccccc2)c2[nH]cnc2n1`, the call in [2], in [3], in [5], in [6] and in test [7] was inactive. Moreover, in test [4], the Potency entry was “inactive”. Besides, in test [8], the max response is 13.4% (inactive).

In the case of `O=c1cc(N2CCOCC2)oc2c(-c3ccccc3)cccc12`, the Potency result in [1] is “inactive”. Besides, the compound was called inactive in [2], in test [5], in test [6] and in [7]. Further, the max response in test [8] is 3.56% (inactive). In test [10], the remaining parasite growth % (stronger effect = lower value) amounted to 105%. Further, the activity, percent of control in test [11] turned out to be 96.7%. The parasite growth, % of DMSO control in [9] was determined as 51.9%.

With `Cc1ccc(Nc2nccc(N(C)c3ccc4c(C)n(C)nc4c3)n2)cc1S(N)(=O)=O`, the max response in [8] was 45.8% (inactive).

For the compound `O=c1c(O)c(-c2cc(O)c(O)c(O)c2)oc2cc(O)cc(O)c12`, the result in test [2], in test [3], in [5], in test [6] and in test [7] was inactive. Moreover, in test [4], the Potency result was “inactive”. Besides, in test [8], the max response is 4.63% (inactive). Besides, the parasite growth, % of DMSO control in test [9] was 93.5%.

As to `O=C(c1ccccc1)c1ccc2n1CCC2C(=O)O` (stereo not drawn), in test [1], the Potency result is “inactive”. For the same compound, the outcome in test [2], in test [3], in [5], in test [6] and in test [7] was inactive. Further, the max response in [8] is 44.1% (inactive) and 46.1% (inactive). This compound also showed a parasite growth, % of DMSO control in test [9] of 67.8%.

Turning to `O=C(CCc1ccc(O)cc1)c1c(O)cc(O)cc1O`, in test [1], the Potency is 2.69 µM (active). Besides, the call in test [2], in test [3], in test [5], in test [6] and in [7] was inactive. The Potency entry in [4] was “inactive”. In addition, the max response in [8] is 19.3% (inactive). This compound gave a parasite growth, % of DMSO control in test [9] of 10.4%.

Regarding `COCCCOc1ccnc(CS(=O)c2nc3ccccc3[nH]2)c1C` (stereo not drawn), in test [8], the max response was 2.05% (inactive).
